According to ChEMBL document CHEMBL3433997, “St. Jude Leishmania screening dataset” (2016):

Legend:
Format in all cases: functional
[1] = biological target: Solute carrier family 2, facilitated glucose transporter member 1 (Homo sapiens) (UniProt P11166); experiment: ST_JUDE_LEISH: Cytotoxicity at 2uM final concentration against transgenic Leishmania Mexicana promastigotes LmGLUT1 that are glucose transport deficient and complemented with the human glucose transporter GLUT1. Activity is measured by DNA content using SYBR green in vitro
Chain of Solute carrier family 2, facilitated glucose transporter member 1 (Homo sapiens) (P11166 whole entry): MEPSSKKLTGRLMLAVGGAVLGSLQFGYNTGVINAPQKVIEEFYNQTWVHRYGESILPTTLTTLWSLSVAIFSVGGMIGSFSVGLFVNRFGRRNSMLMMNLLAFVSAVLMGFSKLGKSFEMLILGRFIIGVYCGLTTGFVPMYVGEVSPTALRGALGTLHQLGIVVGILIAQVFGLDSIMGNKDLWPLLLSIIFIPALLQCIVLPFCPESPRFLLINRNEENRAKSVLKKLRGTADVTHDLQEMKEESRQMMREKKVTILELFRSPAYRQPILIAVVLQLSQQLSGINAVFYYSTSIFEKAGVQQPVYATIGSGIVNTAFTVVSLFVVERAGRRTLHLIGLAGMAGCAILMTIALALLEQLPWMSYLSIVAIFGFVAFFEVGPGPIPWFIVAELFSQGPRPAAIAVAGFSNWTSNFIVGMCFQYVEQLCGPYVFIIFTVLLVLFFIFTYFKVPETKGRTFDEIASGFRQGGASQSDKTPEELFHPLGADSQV

[2] = biological target: Hexose transporter 1 (Plasmodium falciparum) (UniProt O97467); experiment: ST_JUDE_LEISH: Cytotoxicity at 2uM final concentration against transgenic Leishmania Mexicana promastigotes LmPfHT that are glucose transport deficient and complemented with the Plasmodium falciparum hexose transporter. Activity is measured by DNA content using SYBR green in vitro
[3] = biological target: Glucose transporter (Leishmania mexicana) (UniProt O61059); experiment: ST_JUDE_LEISH: Cytotoxicity at 2uM final concentration against transgenic Leishmania Mexicana promastigotes LmGT2 that are glucose transport deficient and complemented with the L. Mexicana glucose transporter 2. Activity is measured by DNA content using SYBR green in vitro

SMILES	inhibition [1]	inhibition [2]	inhibition [3]
CC(C)c1ccc2oc(-c3ccc(NC(=O)c4ccc([N+](=O)[O-])o4)cc3)nc2c1	10.9%	10.2%	4.26%
CC1CCc2sc(-c3nnc(SC(C)C(=O)NC4CC4)o3)cc2C1 (stereo unspecified)	-0.92%	1.65%	1.25%
COc1ccc(NC(=O)[C@H](CC(C)C)Nc2cc(C)nc(NCCc3cccs3)n2)cc1	-2.08%	1.29%	-1.58%
O=C(Nc1ccc(N2CCCCC2)c(Cl)c1)c1nc[nH]n1	2.18%	-0.39%	1.65%
O=C(Nc1ccc(Cl)c(Cl)c1)Nc1ccccc1N1CCNCC1	0.02%	0.2%	1.04%
COc1ccc2nccc(NC(=O)N3CCC(NCc4cc5c(F)ccc(F)c5[nH]4)CC3)c2n1	16.9%	19.2%	22.6%
CN1CCCN(c2ccnc3cc4c(cc23)N(C(=O)c2ccc(Cl)cc2Cl)CC4)CC1	-0.4%	2.07%	0.94%
COCCn1c(C)nc2ccccc2c1=O	1.04%	1.69%	-0.79%
COc1ccc(Nc2nc(NC3CCN(Cc4ccccc4)CC3)cc(-c3ccncc3)n2)cc1	-0.03%	-0.17%	0.86%
CC(C)[C@H](NC(=O)c1ccc(O)c(-c2ccc(Cl)c(Cl)c2)c1)C(=O)NC1CCCCCC1	0.48%	0.52%	-4.76%
Oc1cccc(Nc2ccnc3cc(-c4nccs4)ccc23)c1	-0.6%	12.9%	16.1%
COc1cccc(-c2csc(C(=O)NC3CCCCN(Cc4ccc(C(C)(C)C)cc4)C3)c2)c1 (stereo unspecified)	4.84%	7.61%	5.14%
Cc1ccc(O)cc1Nc1c(C(N)=O)cnc2ccc(-c3cncs3)cc12	-2.06%	-0.39%	-1.28%
COc1cc(Cc2cnc(N)nc2N)cc(OCCCCC2NC(=O)NC2=O)c1OC (stereo unspecified)	14.8%	14.5%	11.6%
CCCn1c(Sc2ccc(C#N)c([N+](=O)[O-])c2)nnc1-c1ccc(OC)cc1	1.76%	0.24%	-0.23%
Nc1c(Cl)cc(C(O)CNCCCCCCOCCc2ccc(O)cc2)cc1Cl (stereo unspecified)	-0.61%	-1.55%	-2.56%
Cc1ccc(NC(=O)c2ccc3nccnc3c2)cc1OC1CCN(Cc2ccc(F)cc2)CC1	10.6%	11.1%	10.5%
Cc1ccc(CNC(=O)[C@H](CCCN)Nc2cc(C)nc(Nc3ccccc3)n2)cc1	6.17%	5.71%	7.78%
COc1ccc(-c2cccc(NC(=O)c3ccccc3)c2)cc1CN1CCCN(C)CC1	-2.02%	-2.26%	2.04%

SMILES	inhibition [1]	inhibition [2]	inhibition [3]
COc1ccc(NC(=O)[C@H](C)Nc2cc(C)nc(NCC3CCCCC3)n2)cc1	5.31%	3.39%	3%
CN(C)CCCNCCS(=O)(=O)c1cccc(Nc2ccc(-c3cccc(N(C)C)c3)cn2)c1	1.72%	1.88%	1.78%
COC1(C)Oc2ccc3cccc([N+](=O)[O-])c3c2C1=O (stereo unspecified)	0.18%	-0.47%	-0.75%
CO/N=C(\C)c1ccc2c(c1)CCN(CCC1CCC(NC(=O)/C=C/c3ccc(F)cc3)CC1)CC2 (stereo unspecified)	6.29%	3.02%	11.2%
CCOC(=O)c1cc(=O)c2ccc(OCC#N)cc2o1	88.5%	82.1%	74.8%
CC(CC1CCCCC1)NCc1ccccc1OCCC(=O)N1CCCC1C(N)=O (stereo unspecified)	3.79%	3.8%	0.2%
O=C(Nc1ccc(OC2CCN(Cc3ccccc3)C2)c(Cl)c1)c1ccc(F)cc1 (stereo unspecified)	-5.06%	1.99%	4.21%
O=C(NCC1CC1)C1CCN(C(c2ccc(Cl)cc2)c2ccc(Cl)cc2)CC1	0.44%	1.5%	-2.15%
CN(C)c1ccc(CN2CCC(CNC(=O)c3cc(-c4cccc(F)c4)cs3)C2)cc1 (stereo unspecified)	-1.95%	-1.31%	-9.42%
CC(=O)Nc1sc(C)c(C)c1CN1CCc2ccccc2C1	-0.17%	0.49%	-1.3%
Nc1ccn([C@@H]2O[C@H](COC(c3ccccc3)(c3ccccc3)c3ccccc3)[C@@H](O)[C@@H]2O)c(=O)n1	3.1%	4.86%	4.4%
CN(C(=O)/C=C/c1cc(C(F)(F)F)ccc1F)C1CCN(CCCCCNC(=O)/C=C/c2ccc(Cl)c(Cl)c2)CC1	3.67%	3.45%	2.56%
Cc1cc2nc(-c3ccc(/C=C/C(=O)NC4CCCCC4)cc3)[nH]c2cc1C	0.61%	1.82%	1.51%
Cc1cc(NCCCCCCCCNc2cc(C)nc3ccccc23)c2ccccc2n1	-0.97%	1.84%	0.69%
COc1ccc(C=CC(=O)Nc2ccc(N3CCCC3)cc2)cc1	1.15%	-1.95%	-1%
O=C(Nc1cccc(-c2csc(-c3nc4ccccc4[nH]3)c2)c1)c1ccncc1	11.6%	8.89%	6.69%
FC(F)(F)c1cccc(CNCCCCCNCc2ccc(Cl)cc2)c1	2.96%	1.16%	-0.19%
CN(c1ccc(NC(=O)c2ccc(F)cc2)cc1)C1CCN(Cc2cccc(F)c2)C1 (stereo unspecified)	1.66%	-0.15%	3.04%
